Laboratory results: PubChem BioAssay

Test: probe aDKK1 binding to arrayed compounds – biochemical, biotinylated probe, 635/667 nm fluorescence, primary screen (AID 1099);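 note: score merges 667nm spot fluorescence with signal to noise across triplicate slides; reference of the scale not given here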
Conditions: small-molecule microarray, higher = more signal

Row | Structure (SMILES) | composite z-score
1 | O=C1C2C=CC(C(O)Cc3ccccc3)N(Nc3ccc([N+](=O)[O-])cc3)C2C(=O)N1c1ccccc1 (stereo unspecified) | 1.07
2 | CC(C)C[C@@H]1NC(=O)[C@H](CC(C)C)NC(=O)[C@@]23C(=O)N[C@@H](Cc4ccccc4)C2[C@H](C)[C@@]2(C)O[C@H]2C3/C=C/CC/C=C/CNC1=O (stereo partly specified) | -0.233
3 | COC(=O)[C@@]1(Cc2ccccc2CN=[N+]=[N-])N=C(c2ccc(OCCCO)cc2)O[C@H]1c1ccccc1N=[N+]=[N-] | 0.244
4 | CCOC(=O)C[C@H]1[C@H](OC(=O)Cc2ccc3c(c2)OCO3)[C@@H](NC(=O)c2ccc3ccccc3c2)c2cc(OCCCO)ccc2N1C(=O)Cc1ccc(OC)cc1 | 0.19
5 | C[N+](C)(C)CCCCNC(=O)[C@H]1C[C@H]2C(=O)NCC(=O)N2[C@H]1c1cccc(OCCO)c1 | 0.0166
6 | C=C(/C(=C/C[C@@H](OC(=O)c1ccncc1)c1ccc(CO)o1)c1cnc2ccccc2c1)C(C)C | 0.138
7 | CCCNC(=O)[C@@]1(Sc2ccc(C)cc2)CC(=O)N(Cc2ccccc2Cl)[C@@H]1c1ccc(CO)cc1 | 0.866
8 | COC(=O)Cn1c(C(=O)N2CCCC2)cc2c1C[C@H]1CN(C(=O)c3ccccc3)[C@@](Cc3ccccc3)(C(=O)OC)[C@@H]21 | 0.789
9 | NC(=O)NCC#Cc1ccc2c(c1)[C@]1(C(=O)N2)[C@H](C(=O)N2CCCCCCC2)[C@H]2C(=O)O[C@H](c3ccccc3)[C@H](c3ccccc3)N2[C@@H]1c1ccccc1OCCO | 2.98
10 | Cc1ccc(S[C@]2(C(=O)NCCCN(C)C)CC(=O)N(C3CCCCC3)[C@@H]2c2ccc(CO)cc2I)cc1 | 0.956
11 | CCN1C(C)=C(C(=O)OC)[C@@H](c2ccccc2)N2C(=O)[C@@]3(C(=O)OC)O[C@@]12[C@@H]1C(=O)N(C)C(=O)[C@@H]13 | -0.0561
12 | CO[C@H]1COC(=O)[C@H](C)NC(=O)CC=C[C@@H](C)[C@H](NS(=O)(=O)c2ccc(C)cc2)COC(=O)CC=C[C@@H]1C | -0.667
13 | Cc1ccc(S(=O)(=O)N[C@H]2COC(=O)CC=C[C@H](C)COC(=O)N[C@@H](C)C(=O)CC=C[C@@H]2C)cc1 | -0.589
14 | CN1C2C=C(c3ccc(CO)cc3)C(C3C(=O)N(C(N)=O)C(=O)C32)C1c1cccs1 (stereo unspecified) | -0.0009
15 | CCCC=C(CCC)[C@@H](NS(=O)(=O)c1ccc(C(F)(F)F)cc1)c1ccc(-c2ccccc2)cc1 | 0.888
16 | CO[C@H]1COC(=O)[C@@H](C)NC(=O)CC=C[C@@H](C)[C@H](OC)COC(=O)CC=C[C@@H]1C | -0.994
17 | C=CCC(OC(C)=O)[C@@H]1[C@@H](N(Cc2cc3ccccc3o2)C(=O)Cc2ccc(F)cc2)c2cc(OCCCO)ccc2N1C(=O)c1ccc(-c2ccccc2)cc1 (stereo partly specified) | -0.168
18 | Cc1ccc(N2C(=O)c3ccccc3[C@@H](C(=O)NCc3ccccc3)[C@@H]2c2ccc(CO)cc2)nc1 | 0.601

Row | Structure (SMILES) | composite z-score
19 | CCCC[C@@H]1C[C@H]1[C@@H](NC(=O)c1ccccc1)c1ccccc1C(F)(F)F | 0.526
20 | CN1C(=O)C2C=CC(C(O)c3ccc(N(C)C)cc3)N(Nc3ccc([N+](=O)[O-])cc3[N+](=O)[O-])C2C1=O (stereo unspecified) | 1.17
21 | O=C1C2C=CC(C(O)C#Cc3ccccc3)N(Nc3ccccc3)C2C(=O)N1c1ccccc1 (stereo unspecified) | -0.0212
22 | Cc1ccc(S[C@]2(C(=O)NCCN3CCOCC3)CC(=O)N(C3Cc4ccccc4C3)[C@@H]2c2ccc(CO)cc2I)cc1 | 0.696
23 | O=C1O[C@@H](c2ccccc2)[C@@H](c2ccccc2)N2[C@@H](c3ccc(O)cc3)[C@]3(C(=O)Nc4ccccc43)[C@@H](C(=O)N3CCN(c4ncccn4)CC3)[C@H]12 | 0.413
24 | C=CC[C@]1(C(=O)NCC(O)CO)N=C(c2ccc(OCCCO)cc2)O[C@H]1c1ccccc1 (stereo partly specified) | 1.21
25 | CC[C@@H]1C=C(C(=O)O)[C@H](c2ccccc2)N1S(=O)(=O)c1ccc([N+](=O)[O-])cc1 | -0.255
26 | CN1CCC(CCCO)=CC1C1CC1 (stereo unspecified) | -0.499
27 | C=CC[C@]1(C(=O)N2CCCCC2)N=C(c2ccc(OCCCO)cc2)O[C@H]1c1ccccc1N=[N+]=[N-] | 1.26
28 | COc1cccc([C@@H]2[C@@H](C)CC[C@H]3C(=O)N4[C@H](c5cccc(OC)c5)[C@@H](C)CC[C@H]4C(=O)N23)c1 | -0.271
29 | COCCOC(=O)N1C(=O)[C@@]2(c3cc(C#CC4=CCCCC4)ccc31)[C@H](c1ccc(O)cc1)N1[C@H](c3ccccc3)[C@H](c3ccccc3)OC(=O)[C@H]1[C@@H]2C(=O)N1CCCCCCC1 | 0.854
30 | C=CCC(OC(C)=O)[C@@H]1[C@@H](N(Cc2cccc3ccccc23)C(=O)c2ccc(C)cc2)c2cc(OCCCO)ccc2N1C(=O)c1ccc(-c2ccccc2)cc1 (stereo partly specified) | -0.0044
31 | C=CCN1C(=O)[C@]2(O[C@H](CCn3cc(CCO)nn3)[C@@H]([Si](C)(C)c3ccc(OC)cc3)[C@@H]2C)c2cc(NC(=O)c3ccc(OC)cc3)ccc21 | 0.717
32 | CC(=O)NCCCC[C@@H]1NC(=O)[C@@H]2C[C@H](C(=O)NCCCCCCN(C)C)[C@H](c3ccc(O)cc3)N2C1=O | 0.363
33 | CO[C@@H]1COC(=O)[C@H](COCc2ccccc2)NC(=O)CC=C[C@@H](C)[C@H](OC)COC(=O)[C@H](COCc2ccccc2)NC(=O)CC=C[C@H]1C | -0.466
34 | COCCOC(=O)N1C(=O)[C@@]2(c3ccccc31)[C@H](C(=O)N1CCc3cc(OC)c(OC)cc3C1)[C@H]1C(=O)O[C@H](c3ccccc3)[C@H](c3ccccc3)N1[C@@H]2c1ccccc1OCCO | 0.401
35 | C=C(CCCC)/C(=C/C[C@@H](OC(=O)c1ccncc1)c1cccc(OCCO)c1)c1cc(C(=O)OC)ccc1OC | -0.0661
36 | C#CCCCON=C1C[C@@H](O)[C@@H](O)[C@@H]2[C@@H]3C(=O)N(Cc4ccc5c(c4)OCO5)C(=O)[C@@H]3CC[C@@H]12 | -0.136
